According to PubChem BioAssay AID1159580 (chemical genetic matrix, 2015):
The campaign covered roughly 5,500 compounds. About 2,000 (36%) were called active. About 18% were inconclusive and are not listed. Rule as the data show it: active = normalized growth mostly below about 0.91 (no sharp cut-off); inconclusive = no clear call, values can overlap the other calls; inactive = mostly above about 0.92. This is one part of the list.

Experiment: chemical genetic growth profiling, strain panel (AID 1159580);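 also: tested at 20 µM; growth read once vehicle control cultures reached saturation at 30 °C; 1 = growth at the plate median or of vehicle wells; lower values mean less growth of the strain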
Conditions: growth OD
[1] = S. cerevisiae deletion strains, locus YAL013W, strain DEP1, stronger effect = lower value
[2] = S. cerevisiae deletion strains, locus YBR229C, strain ROT2, stronger effect = lower value
[3] = S. cerevisiae deletion strains, locus YCL061C, strain MRC1, stronger effect = lower value
[4] = S. cerevisiae deletion strains, locus YDL101C, strain DUN1, stronger effect = lower value
[5] = S. cerevisiae deletion strains, locus YDL134C, strain PPH21, stronger effect = lower value
[6] = S. cerevisiae deletion strains, locus YDR150W, strain NUM1, stronger effect = lower value
[7] = S. cerevisiae deletion strains, locus YEL061C, strain CIN8, stronger effect = lower value
[8] = S. cerevisiae deletion strains, locus YGR078C, strain PAC10, stronger effect = lower value
[9] = S. cerevisiae deletion strains, locus YHR030C, strain SLT2, stronger effect = lower value
[10] = S. cerevisiae deletion strains, locus YHR087W, strain rtc3, stronger effect = lower value
[11] = S. cerevisiae deletion strains, locus YJR043C, strain POL32, stronger effect = lower value
[12] = S. cerevisiae deletion strains, locus YJR075W, strain HOC1, stronger effect = lower value
[13] = S. cerevisiae deletion strains, locus YLR039C, strain RIC1, stronger effect = lower value
[14] = S. cerevisiae deletion strains, locus YLR058C, strain SHM2 (second series), stronger effect = lower value
[15] = S. cerevisiae deletion strains, locus YLR085C, strain ARP6, stronger effect = lower value
[16] = S. cerevisiae deletion strains, locus YLR262C, strain YPT6, stronger effect = lower value
[17] = S. cerevisiae deletion strains, locus YML094W, strain GIM5, stronger effect = lower value
[18] = S. cerevisiae deletion strains, locus YMR219W, strain ESC1, stronger effect = lower value
[19] = S. cerevisiae deletion strains, locus YMR263W, strain SAP30, stronger effect = lower value
[20] = S. cerevisiae deletion strains, locus YNL153C, strain GIM3, stronger effect = lower value
[21] = S. cerevisiae deletion strains, locus YNL298W, strain CLA4 (second series), stronger effect = lower value
[22] = S. cerevisiae deletion strains, locus YNL322C, strain KRE1, stronger effect = lower value
[23] = S. cerevisiae deletion strains, locus YNR030W, strain Alg12, stronger effect = lower value
[24] = S. cerevisiae deletion strains, locus YPL055C, strain LGE1, stronger effect = lower value
[25] = S. cerevisiae deletion strains, locus YPL241C, strain CIN2, stronger effect = lower value
[26] = S. cerevisiae deletion strains, locus YPR135W, strain CTF4, stronger effect = lower value
[27] = S. cerevisiae strains, strain wild type, stronger effect = lower value
[28] = S. cerevisiae deletion strains, locus YGR229C, strain SMI1, stronger effect = lower value
[29] = S. cerevisiae deletion strains, locus YJL187C, strain SWE1, stronger effect = lower value
[30] = S. cerevisiae deletion strains, locus YKL190W, strain CNB1, stronger effect = lower value

Measured: normalized growth

O=[N+]([O-])c1ccc(N2CCOCC2)cc1
inactive: [1] 0.996 | [2] 1 | [3] 1.02 | [4] 1.06 | [5] 0.969 | [6] 1.05 | [7] 0.969 | [8] 1.03 | [9] 1.05 | [10] 0.937 | [11] 1.04 | [12] 0.978 | [13] 0.991 | [14] 0.976 | [15] 0.98 | [16] 0.962 | [17] 0.939 | [18] 0.992 | [19] 1.03 | [20] 1.03 | [21] 0.988 | [22] 0.965 | [23] 0.974 | [24] 0.971 | [25] 1.01 | [26] 1.02 | [27] 0.982

OCc1ccccc1-c1ccccc1
inactive: [1] 0.995 | [2] 0.984 | [3] 0.957 | [4] 0.941 | [5] 0.985 | [6] 0.924 | [7] 0.987 | [8] 0.985 | [28] 0.993 | [9] 0.984 | [10] 1.01 | [29] 1 | [11] 0.971 | [12] 1.02 | [30] 1.01 | [13] 0.952 | [14] 1.02 | [15] 1.03 | [16] 0.99 | [17] 0.959 | [18] 0.99 | [19] 0.987 | [20] 0.95 | [21] 1 | [22] 1.02 | [23] 0.994 | S. cerevisiae deletion strains, locus YOL006C, strain TOP1, stronger effect = lower value 0.997 | [24] 0.85 | [25] 0.988 | [26] 0.976 | [27] 1.01

O=C1c2ccccc2C(=O)N1CN(CCSc1ccccc1)CN1C(=O)c2ccccc2C1=O
inactive: [1] 1.01 | [2] 0.987 | [4] 0.992 | [6] 0.993 | [7] 0.987 | [8] 0.993 | [28] 1 | [9] 1.01 | [10] 0.986 | [29] 1.03 | [11] 1.01 | [12] 0.981 | [30] 1 | [13] 0.986 | [14] 1 | [15] 0.957 | [16] 1.07 | [17] 0.973 | [18] 0.992 | [19] 1.01 | [20] 1.01 | [21] 0.978 | [22] 0.994 | [23] 1 | [24] 0.995 | [25] 0.964 | [26] 1.05

O=C1C(SCCO)=C(SCCO)C(=O)c2ccccc21
inactive: S. cerevisiae deletion strains, locus YAL040C, strain CLN3, stronger effect = lower value 1.06 | S. cerevisiae deletion strains, locus YCL061C, strain MRC1 (second series), stronger effect = lower value 0.982 | [6] 0.981 | S. cerevisiae deletion strains, locus YDR363W, strain ESC2, stronger effect = lower value 0.966 | S. cerevisiae deletion strains, locus YER002W, strain NOP16, stronger effect = lower value 1.04 | [8] 0.982 | S. cerevisiae deletion strains, locus YNL175C, strain NOP13, stronger effect = lower value 0.988 | S. cerevisiae deletion strains, locus YNL197C, strain WHI3, stronger effect = lower value 0.99 | S. cerevisiae deletion strains, locus YNL224C, strain SQS1, stronger effect = lower value 0.985 | [25] 0.996
active: S. cerevisiae deletion strains, locus YMR307W, strain GAS1, stronger effect = lower value 0.751 | S. cerevisiae deletion strains, locus YOR083W, strain WHI5 (second series), stronger effect = lower value 0.858
